# Measured values: PubChem BioAssay (NCATS)
# Records with an inconclusive call do not appear. Calls of active or inactive are those of the source. Unless noted, the call rests on the fitted dose curve.
# Columns and labels:
# [1] = Cytotoxicity counterscreen for inhibitors of SARS-CoV-2 cell entry (AID 1645845); details: outcome: dose series up to 57.1 µM unless noted; further: nearly all actives have a fitted effect of over 50% in size
# Outline: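 ATP-content luminescence (ATPLite 1step, 15 min RT) read after 48 h compound exposure of Expi293F cells stably expressing human ACE2; normalized to cells-only wells and media-only wells.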
# [2] = Primary qHTS to identify inhibitors of SARS-CoV-2 cell entry (AID 1645846); details: SARS-CoV-2 pseudovirus cell entry assay, luminescence; activity change, negative = inhibition: at 57.1 µM (top of the series) unless noted; further: nearly all actives have a fitted effect of over 45% in size; further: potency means the concentration at half of the fitted maximal effect
# Outline: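 HEK293-ACE2 (Expi293F, stable hACE2), 1500 cells/well, o/n 37C; cpd 23 nL pin, 1 h; MLV-PP w/ SARS-CoV-2-S (Wuhan-Hu-1, Δ19 C-term); 48 h 37C; Bright-Glo luminescence; normalized vs S-PP and bald PP.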
# [3] = VSVG counterscreen qHTS to identify inhibitors of SARS-CoV-2 cell entry (AID 1645847); further: potency means the concentration at half of the fitted maximal effect; nearly all actives have a fitted effect of over 65% in size
# Outline: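 Expi293F/hACE2 cells, overnight plating; cpd 1 h, 37C/5% CO2; + VSV-G PP (MLV pseudotyping), 48 h; supernatant removed, Bright-Glo luciferase read. Norm: VSV-G PP and bald PP wells.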
# [4] = Primary qHTS for inhibitors of nuclear receptor binding SET domain protein 2 (NSD2) in an isogenic RCH-ACV NSD2 p.E1099K mutant (9B) (AID 1645876; active means well fitted curve in the direction sought with a large enough effect; an effect the other way counts as inactive or inconclusive; further: nearly all actives have a fitted effect of over 70% in size)
# [5] = Primary qHTS for inhibitors of nuclear receptor binding SET domain protein 2 (NSD2) in an RCH-ACV wild type WT cells (2C) (AID 1645877; active means well fitted curve in the direction sought with a large enough effect; an effect the other way counts as inactive or inconclusive; further: nearly all actives have a fitted effect of over 70% in size)
# [6] = molecular target: Glutathione peroxidase 1 (Homo sapiens) (UniProt P07203); test: Primary qHTS Assay for Inhibitors of Recombinant Selenoprotein Glutathione Peroxidase 1 (GPX1) (AID 1845191; active means well fitted curve in the direction sought with a large enough effect; an effect the other way counts as inactive or inconclusive; further: nearly all actives have a fitted effect of over 65% in size)
# Outline: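 NADPH consumption tracked by fluorescence at 340/450 nm between t=0 and t=15 min, room temperature. Final mix: 10 nM GPX1, 100 nM glutathione reductase, 1 mM GSH, 0.5 mM NADPH, 0.5 mM cumene hydroperoxide, 0.01% BSA; 30 min compound–enzyme preincubation.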
# [7] = molecular target: Phospholipid hydroperoxide glutathione peroxidase GPX4 (Homo sapiens) (UniProt P36969); test: Primary qHTS Assay for Inhibitors of Recombinant Selenoprotein Glutathione Peroxidase 4 (GPX4) (AID 1845192; active means well fitted curve in the direction sought with a large enough effect; an effect the other way counts as inactive or inconclusive; further: nearly all actives have a fitted effect of over 65% in size)
# Outline: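 NADPH consumption followed by fluorescence at 340/450 nm, t=0 and after 15 min at room temperature. Reaction started with cumene hydroperoxide (0.5 mM final) after 30 min compound–GPX4 preincubation; final 200 nM GPX4, 100 nM GR, 1 mM GSH, 0.5 mM NADPH.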
# [8] = qHTS drug screen for cell cycle checkpoint inhibitors in PARPi-resistant BRCA-mutant ovarian cancer cell lines. (AID 1963452); details: PEO1/OlaR viability, CellTiter-Glo luminescence, 96 h, stronger effect = lower value
# Outline: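 PEO1, PEO4 and PEO1/OlaR ovarian cancer cells, 600 per well, exposed 96 h at 37C to a dilution series. Viability read by CellTiter-Glo luminescence, normalized to DMSO and empty wells; activity summarized as Z-AUC.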
# Sequence of Phospholipid hydroperoxide glutathione peroxidase GPX4 (Homo sapiens) (P36969 whole entry, looked up): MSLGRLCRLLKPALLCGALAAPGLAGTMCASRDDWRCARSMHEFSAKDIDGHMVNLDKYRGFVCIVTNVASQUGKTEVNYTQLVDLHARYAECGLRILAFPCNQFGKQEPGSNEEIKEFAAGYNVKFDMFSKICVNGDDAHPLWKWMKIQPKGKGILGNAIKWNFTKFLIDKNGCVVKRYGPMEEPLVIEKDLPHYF
# Sequence of Glutathione peroxidase 1 (Homo sapiens) (P07203 whole entry, looked up): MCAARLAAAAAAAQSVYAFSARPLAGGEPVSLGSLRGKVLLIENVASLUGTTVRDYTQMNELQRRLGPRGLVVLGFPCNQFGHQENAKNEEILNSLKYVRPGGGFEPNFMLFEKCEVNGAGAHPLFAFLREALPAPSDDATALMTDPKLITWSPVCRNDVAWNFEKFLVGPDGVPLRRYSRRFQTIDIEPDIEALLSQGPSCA
smiles,measurement,setting,value
CN1CC[C@@H](NC(=O)Nc2ccc(C#N)cc2)C[C@@H]1c1nc2ccccc2[nH]1,Potency,[1],inactive
same,"activity change, negative = inhibition",[2],-7.47%
same,Potency,[3],24.1 µM (active)
CON(C)C(=O)N1N=C(c2cc(F)ccc2F)S[C@@]1(CCCN)c1ccccc1,Potency,[1],inactive
same,"activity change, negative = inhibition",[2],-86.6%
same,Potency,[3],0.0241 µM (active)
CC1(C)CC(O)CC(C)(C)N1O,Potency,[1],inactive
same,"activity change, negative = inhibition",[2],-11.7%
same,Potency,[4],inactive
same,Potency,[5],inactive
same,Potency,[6],inactive
same,Potency,[7],inactive
same,Z-AUC,[8],0.107 (inactive)
same,Z-AUC,[8]; measured here: PEO1 parental Z-AUC,0.652
same,Z-AUC,[8]; measured here: PEO4 Z-AUC,0.604
COc1ccc(COc2ccc(Cc3cnc(N)nc3N)cc2OC)cc1,Potency,[1],inactive
same,"activity change, negative = inhibition",[2],-52.5%
same,Potency,[3],6.81 µM (active)
CCc1cc(/C(C)=N/OCc2ccc(C3CCCCC3)c(C(F)(F)F)c2)ccc1CN1CC(C(=O)O)C1,Potency,[2],inactive
C[C@H](CCC(=O)O)[C@H]1CC[C@H]2[C@@H]3[C@@H](O)C[C@@H]4C[C@H](O)CC[C@]4(C)[C@H]3CC[C@]12C,"activity change, negative = inhibition",[2],-16.5%
C=C1C(=O)O[C@@H]2[C@H]3O[C@]3(C)CC/C=C(\C)CC[C@@H]12,Potency,[2],22.4 µM (active)
N#C/C(=C1/Nc2ccccc2S1)c1ccnc(OCc2ccc(CN3CCOCC3)cc2)n1,"activity change, negative = inhibition",[2],-97.6%
Nc1ccc(/C=C/C(=O)NCc2cc3cc(-c4ccc(C(=O)N5CCC(F)(F)CC5)cc4)cc(-c4ccc(F)cc4)c3o2)cn1,"activity change, negative = inhibition",[2],-96.3%
Cc1cc(O)cc2c1[C@]1(C)CC[C@H]3C(C)(C)CCC[C@]3(C)[C@H]1C2,outcome,[2],inactive [at 5.25 µM]
C=Cc1cc(O)cc2nc(-c3ccc(O)c(F)c3)oc12,"activity change, negative = inhibition",[2],-0.0201%
N#Cc1ccc(N(Cc2ccc(Br)cc2)n2cnnc2)cc1,"activity change, negative = inhibition",[2],-18.8%
FC(F)(F)c1ccc(/C=C/c2nc(COc3ccc(CCCCn4ccnn4)cc3)co2)cc1,"activity change, negative = inhibition",[2],-95.9%
CCN(CC)CCNC(=O)c1c(C)[nH]c(/C=C2/C(=O)Nc3ccc(-c4csc(-c5ccccc5)n4)cc32)c1C,Potency,[2],22.4 µM (active)
Cc1ccc(S(=O)(=O)Nc2cc(-c3ccc(C#N)s3)ccc2C)cc1,"activity change, negative = inhibition",[2],-92%
CC(C)NC(=O)COc1cccc(-c2nc(Nc3ccc4[nH]ncc4c3)c3ccccc3n2)c1,"activity change, negative = inhibition",[2],-14.8%
CNC(=O)c1c(-c2ccc(F)cc2)oc2cc(N(CCO)S(C)(=O)=O)c(C3CC3)cc12,"activity change, negative = inhibition",[2],-3.84%
C=CC(=O)N1CC/C(=C\c2ccc(F)c([N+](=O)[O-])c2)C(=O)/C(=C/c2ccc(F)c([N+](=O)[O-])c2)C1,Potency,[2],0.891 µM (active)
O=c1c(-n2ccnn2)c[nH]n1-c1cc(N2CCOCC2)ncn1,Potency,[2],7.08 µM (active)
same,Potency,[3],21.5 µM (active)
CS(=O)(=O)N1CCC(NC(=O)c2[nH]ncc2NC(=O)c2c(Cl)cccc2Cl)CC1,"activity change, negative = inhibition",[2],-94.8%
same,Potency,[3],0.0961 µM (active)
COc1ccc(-c2ccc3c(N4CCOC[C@@H]4C)nc(N4CCOC[C@@H]4C)nc3n2)cc1CO,Potency,[2],1 µM (active)
same,Potency,[3],0.429 µM (active)
Cc1nc2ccc(C(=O)N3CCC4(CC3)CC(=O)c3c(cnn3C(C)C)C4)cc2[nH]1,Potency,[2],14.1 µM (active)
COc1cc2c3c(n(CCCn4ccnc4)c(=O)c2cc1OC)-c1cc2c(cc1C3=O)OCO2,"activity change, negative = inhibition",[2],-94.4%
same,Potency,[3],0.0607 µM (active)
COc1cc(N2CCC(O)CC2)ccc1Nc1cc(Nc2ccccc2S(=O)(=O)C(C)C)c2cc[nH]c2n1,"activity change, negative = inhibition",[2],-27.7%
COC(C)(C)CCn1nc(Nc2c(C)cccc2C)c2cnc(Nc3ccc(OCCN4CCCC4)c(F)c3)nc21,Potency,[2],11.2 µM (active)
CC[C@]12C=CCN3CC[C@@]4(c5cc([C@@]6(C(=O)OC)C[C@H]7C[C@@H](C(C)(F)F)CN(Cc8c6[nH]c6ccccc86)C7)c(OC)cc5N(C)[C@H]4[C@@](O)(C(=O)OC)[C@@H]1OC(C)=O)[C@@H]32,"activity change, negative = inhibition",[2],-76.7% [at 19 µM]
same,Potency,[3],0.127 µM (active)
CCC[C@H](N[C@H]1CCc2cc(F)cc(F)c2C1)C(=O)Nc1cn(C(C)(C)CNCC(C)(C)C)cn1,Potency,[2],31.6 µM (active)
COc1ccc2[nH]c(S(=O)Cc3ncc(C)c(OC)c3C)nc2c1 (stereo not given),"activity change, negative = inhibition",[2],-98.9%
C=CC(=O)Nc1ccc(F)c(-c2ncnc3[nH]cc(C(=O)OCC)c23)c1,Potency,[2],inactive
C=C1CC[C@@H]2[C@](C)(CO)[C@H](O)CC[C@@]2(C)[C@@H]1C/C=C1/C(=O)OC[C@H]1O,Potency,[2],25.1 µM (active)
NC(=O)[C@H]1CCS[C@@H]2C[C@]3(CCCN3C(=O)Cc3ccc(NC(=O)COc4ccc(Cl)cc4Cl)cc3)C(=O)N12,Potency,[2],25.1 µM (active)
